The results in this text go back to the supplement of paper PMC10849652.

Of roughly 7,900 targets only a part is listed; those with a hit were picked by preference. About 0.6% of all pairs of compound and target were hits. Values without a mark were called inactive.

UniProt O43819, sequence (O43819 whole entry, looked up): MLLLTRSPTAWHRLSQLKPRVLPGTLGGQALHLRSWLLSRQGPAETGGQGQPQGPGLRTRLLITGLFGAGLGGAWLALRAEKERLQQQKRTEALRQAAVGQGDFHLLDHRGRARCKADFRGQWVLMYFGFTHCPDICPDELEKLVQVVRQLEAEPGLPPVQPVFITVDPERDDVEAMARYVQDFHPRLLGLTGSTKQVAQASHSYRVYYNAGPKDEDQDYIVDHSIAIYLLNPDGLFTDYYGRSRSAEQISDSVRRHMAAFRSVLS
UniProt P04049, sequence (P04049 whole entry, looked up): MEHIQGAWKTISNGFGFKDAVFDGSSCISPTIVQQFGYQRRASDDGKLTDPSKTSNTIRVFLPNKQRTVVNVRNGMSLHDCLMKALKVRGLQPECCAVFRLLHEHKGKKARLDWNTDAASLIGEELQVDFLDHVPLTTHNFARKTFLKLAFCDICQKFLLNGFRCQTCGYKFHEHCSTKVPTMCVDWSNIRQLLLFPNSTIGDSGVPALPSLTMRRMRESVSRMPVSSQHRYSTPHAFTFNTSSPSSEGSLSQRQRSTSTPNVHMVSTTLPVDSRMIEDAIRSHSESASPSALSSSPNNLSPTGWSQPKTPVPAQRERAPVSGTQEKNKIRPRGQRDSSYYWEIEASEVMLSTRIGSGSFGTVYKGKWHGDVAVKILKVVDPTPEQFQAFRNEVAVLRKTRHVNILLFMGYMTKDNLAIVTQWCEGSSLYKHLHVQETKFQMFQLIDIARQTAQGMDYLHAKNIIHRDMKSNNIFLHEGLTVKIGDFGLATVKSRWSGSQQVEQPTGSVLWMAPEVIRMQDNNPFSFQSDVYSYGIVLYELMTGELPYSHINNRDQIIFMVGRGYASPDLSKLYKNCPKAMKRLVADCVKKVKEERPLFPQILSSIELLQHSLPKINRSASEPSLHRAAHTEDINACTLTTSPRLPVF
UniProt Q06609, sequence (Q06609 whole entry, looked up): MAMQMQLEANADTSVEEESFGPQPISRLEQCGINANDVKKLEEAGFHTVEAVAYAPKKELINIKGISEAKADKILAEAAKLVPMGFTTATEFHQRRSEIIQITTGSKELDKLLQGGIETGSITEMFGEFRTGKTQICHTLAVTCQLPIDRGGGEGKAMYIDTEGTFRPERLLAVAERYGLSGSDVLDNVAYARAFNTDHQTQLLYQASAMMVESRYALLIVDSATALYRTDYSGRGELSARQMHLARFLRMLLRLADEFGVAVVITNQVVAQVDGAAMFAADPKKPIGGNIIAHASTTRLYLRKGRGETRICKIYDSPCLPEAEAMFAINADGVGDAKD
UniProt Q7L099, sequence (Q7L099 whole entry, looked up): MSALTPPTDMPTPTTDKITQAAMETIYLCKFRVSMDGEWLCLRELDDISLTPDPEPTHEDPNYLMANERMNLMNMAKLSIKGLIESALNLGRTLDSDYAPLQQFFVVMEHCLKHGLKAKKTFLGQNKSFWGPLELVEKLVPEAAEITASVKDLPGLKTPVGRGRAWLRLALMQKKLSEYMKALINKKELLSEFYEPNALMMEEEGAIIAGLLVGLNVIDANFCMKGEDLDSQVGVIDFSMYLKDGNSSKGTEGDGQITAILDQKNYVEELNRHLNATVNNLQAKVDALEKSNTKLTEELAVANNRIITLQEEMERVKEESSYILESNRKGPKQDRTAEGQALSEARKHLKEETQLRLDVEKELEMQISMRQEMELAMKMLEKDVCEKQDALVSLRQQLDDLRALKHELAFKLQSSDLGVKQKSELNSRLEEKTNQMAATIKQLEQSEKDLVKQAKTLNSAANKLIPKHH
UniProt Q96T51, sequence (Q96T51 whole entry, looked up): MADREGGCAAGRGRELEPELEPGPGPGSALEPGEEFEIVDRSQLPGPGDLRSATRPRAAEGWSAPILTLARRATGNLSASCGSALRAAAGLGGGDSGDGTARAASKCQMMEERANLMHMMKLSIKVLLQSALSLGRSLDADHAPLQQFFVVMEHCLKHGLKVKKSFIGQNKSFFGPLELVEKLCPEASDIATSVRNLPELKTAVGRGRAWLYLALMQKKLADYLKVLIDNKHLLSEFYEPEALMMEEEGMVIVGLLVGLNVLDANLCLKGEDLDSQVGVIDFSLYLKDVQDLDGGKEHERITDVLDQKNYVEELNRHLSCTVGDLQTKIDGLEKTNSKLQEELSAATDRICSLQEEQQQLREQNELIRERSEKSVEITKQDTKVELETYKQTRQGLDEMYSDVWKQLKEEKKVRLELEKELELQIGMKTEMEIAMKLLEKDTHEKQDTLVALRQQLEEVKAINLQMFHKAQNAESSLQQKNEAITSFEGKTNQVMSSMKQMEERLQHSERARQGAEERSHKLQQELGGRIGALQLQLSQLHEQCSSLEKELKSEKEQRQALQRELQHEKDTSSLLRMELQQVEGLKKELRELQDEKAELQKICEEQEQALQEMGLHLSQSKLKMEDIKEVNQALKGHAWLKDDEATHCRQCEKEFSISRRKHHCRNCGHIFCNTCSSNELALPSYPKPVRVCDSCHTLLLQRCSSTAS
UniProt Q8IZQ5, sequence (Q8IZQ5 whole entry, looked up): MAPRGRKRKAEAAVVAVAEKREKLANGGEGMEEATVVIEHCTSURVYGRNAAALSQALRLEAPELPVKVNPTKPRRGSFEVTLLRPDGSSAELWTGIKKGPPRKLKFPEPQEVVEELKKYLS
UniProt Q13464, sequence (Q13464 whole entry, looked up): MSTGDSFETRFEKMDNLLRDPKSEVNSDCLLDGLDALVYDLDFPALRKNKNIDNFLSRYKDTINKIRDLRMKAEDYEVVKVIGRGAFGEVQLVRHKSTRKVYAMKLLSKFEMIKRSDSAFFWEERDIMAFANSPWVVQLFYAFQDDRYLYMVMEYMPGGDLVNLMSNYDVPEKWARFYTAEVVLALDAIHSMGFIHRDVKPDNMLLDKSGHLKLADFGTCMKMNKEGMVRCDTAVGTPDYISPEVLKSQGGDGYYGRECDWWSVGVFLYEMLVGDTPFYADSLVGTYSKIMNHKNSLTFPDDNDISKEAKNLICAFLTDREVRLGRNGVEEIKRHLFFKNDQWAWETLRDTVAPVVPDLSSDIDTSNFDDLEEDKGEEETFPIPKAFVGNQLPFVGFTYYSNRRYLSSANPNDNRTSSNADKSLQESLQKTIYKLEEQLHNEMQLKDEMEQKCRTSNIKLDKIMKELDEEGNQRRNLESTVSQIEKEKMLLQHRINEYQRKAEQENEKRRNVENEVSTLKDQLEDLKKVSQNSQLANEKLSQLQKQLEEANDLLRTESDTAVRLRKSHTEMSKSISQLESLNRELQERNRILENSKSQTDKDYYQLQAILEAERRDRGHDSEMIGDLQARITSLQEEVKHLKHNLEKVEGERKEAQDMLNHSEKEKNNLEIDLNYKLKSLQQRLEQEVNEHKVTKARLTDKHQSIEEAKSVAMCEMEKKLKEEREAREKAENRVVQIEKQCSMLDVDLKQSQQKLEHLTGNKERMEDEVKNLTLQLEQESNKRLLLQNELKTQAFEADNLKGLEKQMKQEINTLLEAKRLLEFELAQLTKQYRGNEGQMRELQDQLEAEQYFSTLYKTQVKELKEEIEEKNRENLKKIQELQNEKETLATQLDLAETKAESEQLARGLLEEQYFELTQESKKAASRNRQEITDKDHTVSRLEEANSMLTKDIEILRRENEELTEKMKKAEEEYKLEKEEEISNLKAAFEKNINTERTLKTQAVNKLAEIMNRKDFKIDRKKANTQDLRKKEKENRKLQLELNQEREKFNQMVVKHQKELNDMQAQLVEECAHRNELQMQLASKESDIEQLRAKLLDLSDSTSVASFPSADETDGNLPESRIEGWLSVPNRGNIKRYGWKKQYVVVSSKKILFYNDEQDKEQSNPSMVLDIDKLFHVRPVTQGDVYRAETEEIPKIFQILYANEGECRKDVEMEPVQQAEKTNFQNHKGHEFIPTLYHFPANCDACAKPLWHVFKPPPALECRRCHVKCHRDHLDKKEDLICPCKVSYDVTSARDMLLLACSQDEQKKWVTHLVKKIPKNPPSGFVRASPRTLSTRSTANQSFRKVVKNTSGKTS
UniProt Q9BUV8, sequence (Q9BUV8 whole entry, looked up): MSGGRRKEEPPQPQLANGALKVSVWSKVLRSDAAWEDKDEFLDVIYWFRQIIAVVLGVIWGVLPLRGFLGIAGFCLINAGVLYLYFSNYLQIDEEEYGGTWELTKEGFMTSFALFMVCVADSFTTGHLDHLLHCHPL
UniProt Q9BY42, sequence (Q9BY42 whole entry, looked up): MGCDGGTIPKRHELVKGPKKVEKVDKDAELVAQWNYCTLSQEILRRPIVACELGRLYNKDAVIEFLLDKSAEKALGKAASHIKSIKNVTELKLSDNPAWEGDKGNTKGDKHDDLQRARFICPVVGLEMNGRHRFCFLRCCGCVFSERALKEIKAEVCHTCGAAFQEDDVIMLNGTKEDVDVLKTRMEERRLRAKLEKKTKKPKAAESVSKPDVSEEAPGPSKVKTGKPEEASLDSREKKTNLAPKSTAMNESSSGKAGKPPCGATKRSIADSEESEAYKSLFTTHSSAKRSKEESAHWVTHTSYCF
UniProt Q9NRX5, sequence (Q9NRX5 whole entry, looked up): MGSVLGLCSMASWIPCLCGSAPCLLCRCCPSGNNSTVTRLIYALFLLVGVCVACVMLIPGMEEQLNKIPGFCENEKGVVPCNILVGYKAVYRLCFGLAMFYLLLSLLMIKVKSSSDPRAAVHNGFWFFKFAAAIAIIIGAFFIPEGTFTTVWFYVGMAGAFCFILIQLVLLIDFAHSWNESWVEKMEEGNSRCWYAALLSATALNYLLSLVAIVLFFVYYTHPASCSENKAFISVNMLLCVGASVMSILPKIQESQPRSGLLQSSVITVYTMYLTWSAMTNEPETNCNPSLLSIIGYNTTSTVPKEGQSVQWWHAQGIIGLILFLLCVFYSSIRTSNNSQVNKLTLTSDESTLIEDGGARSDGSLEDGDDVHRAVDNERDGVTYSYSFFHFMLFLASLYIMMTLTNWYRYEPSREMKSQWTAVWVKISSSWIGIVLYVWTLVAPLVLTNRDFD
UniProt O14796, sequence (O14796 whole entry, looked up): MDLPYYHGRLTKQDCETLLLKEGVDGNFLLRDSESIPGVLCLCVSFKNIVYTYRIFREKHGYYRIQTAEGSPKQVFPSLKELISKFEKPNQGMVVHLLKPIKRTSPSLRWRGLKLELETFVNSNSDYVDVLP

Compound in the first test: CCCS(=O)(=O)Nc1ccc(F)c(C(=O)c2c[nH]c3ncc(-c4ccc(Cl)cc4)cc23)c1F [vemurafenib]
The test can be described thus: log2 fold change, soluble protein after heating vs DMSO (PISA); higher = thermal stabilisation; K562 cells, 10 uM, 30 min; active = over 0.2 and 3.5 SD of the protein, either way, in both replicates (recomputed). In outline: (§1)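 K562 cells at 2×10^6 cells/mL were exposed to 10 μM compound for 30 min, then aliquots were heated for 3 min across 48°C-58°C, pooled, and extracted in PBS containing 0.5% NP-40 at 4°C. The supernatant after 21,000xg for 90 min was taken as soluble protein and measured by TMTpro 16plex LC-MS/MS with channel sums equalised. Thermal stability is reported relative to control samples, with values from duplicates. Fold changes are given on a log2 scale.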
For RAF1 isoform 2 (UniProt P04049), the log2 fold change was 0.17.

As to RBBP6 (UniProt Q7Z6E9), the log2 fold change is 0.008.

As for ROCK1 (UniProt Q13464), the log2 fold change is 0.052.

On to RUFY1 (UniProt Q96T51), for which the log2 fold change was 0.043.

In the case of SCAMP2 (UniProt H3BUB6), the log2 fold change is -0.266.

Consider RAD51 (UniProt Q06609), for which the log2 fold change is 0.02.

SERINC1 (UniProt Q9NRX5): the log2 fold change was -0.083.

Take SCO2 (UniProt O43819): the log2 fold change was 0.05.

For SELENOH (UniProt Q8IZQ5), the log2 fold change was 0.042.

For the target RPS25 (UniProt P62851), the log2 fold change is -0.08.

As for RTF2 (UniProt Q9BY42), the log2 fold change was 0.129.

Take RAB5IF isoform 5 (UniProt Q9BUV8): the log2 fold change is 0.047.

Regarding SIK3 (UniProt H0Y4E8), the log2 fold change is -0.08.

With RPAIN isoform 8 (UniProt Q86UA6), the log2 fold change was -0.062.

Take RUFY3 isoform 3 (UniProt Q7L099): the log2 fold change is -0.032.

Take RCOR3 isoform 3 (UniProt Q9P2K3): the log2 fold change was 0.025.

Compound in another test: CCCS(=O)(=O)Nc1ccc(F)c(C(=O)c2c[nH]c3ncc(Cl)cc23)c1F
The description is as above. The method in brief: as §1
Consider RARS2 (UniProt Q5T160), for which the log2 fold change was 0.05.

In the case of RRP36 (UniProt Q96EU6), the log2 fold change was 0.002.

Turning to RCOR1 (UniProt Q9UKL0), the log2 fold change is 0.029.

Consider RBM48 isoform 2 (UniProt Q5RL73), for which the log2 fold change is -0.011.

Turning to RPS18 (UniProt P62269), the log2 fold change was -0.04.

As for RPA3 (UniProt P35244), the log2 fold change is 0.053.

RPS6KA3 (UniProt P51812): the log2 fold change is 0.016.

As for RHOXF2 (UniProt Q9BQY4), the log2 fold change is 0.012.

As to SCAMP2 (UniProt O15127), the log2 fold change is 0.043.

SAMD4B (UniProt Q5PRF9): the log2 fold change was -0.132.

In the case of RAD50, A0A494C0Y7, the log2 fold change was 0.

Regarding RNF167 (UniProt Q9H6Y7), the log2 fold change was -0.06.

With SLC19A1 (UniProt P41440), the log2 fold change was -0.031.

For SH2D1B (UniProt O14796), the log2 fold change was -0.135.

With RHOA (UniProt P61586), the log2 fold change is 0.074.

Regarding RNPEP (UniProt Q9H4A4), the log2 fold change is 0.052.

On to RAB3IL1 (UniProt E9PK89), for which the log2 fold change is -0.053.

With RDH10 (UniProt Q8IZV5), the log2 fold change is -0.058.

For the target RAF1 isoform 2 (UniProt P04049), the log2 fold change is 0.438.

In the case of RBBP6 (UniProt Q7Z6E9), the log2 fold change was 0.068.

Regarding ROCK1 (UniProt Q13464), the log2 fold change is 0.036.

With RUFY1 (UniProt Q96T51), the log2 fold change was 0.059.

Take SCAMP2 (UniProt H3BUB6): the log2 fold change is -0.335.

As to RAD51 (UniProt Q06609), the log2 fold change was -0.048.

As for SERINC1 (UniProt Q9NRX5), the log2 fold change is -0.018.

SCO2 (UniProt O43819): the log2 fold change is 0.029.

SELENOH (UniProt Q8IZQ5): the log2 fold change is 0.007.

Consider RPS25 (UniProt P62851), for which the log2 fold change is -0.102.

Turning to RTF2 (UniProt Q9BY42), the log2 fold change is 0.044.

For the target RAB5IF isoform 5 (UniProt Q9BUV8), the log2 fold change was 0.012.

For the target SIK3 (UniProt H0Y4E8), the log2 fold change was -0.076.

Consider RPAIN isoform 8 (UniProt Q86UA6), for which the log2 fold change is 0.042.

For the target RUFY3 isoform 3 (UniProt Q7L099), the log2 fold change was -0.011.

RCOR3 isoform 3 (UniProt Q9P2K3): the log2 fold change was 0.031.

Compound in the next test: CCCc1cc(C)[nH]c(=O)c1CNC(=O)c1cc(-c2ccnc(N3CCN(C)CC3)c2)cc2c1cnn2C(C)C
The description is as above. The method in brief: as §1
On to RARS2 (UniProt Q5T160), for which the log2 fold change is -0.014.

On to RRP36 (UniProt Q96EU6), for which the log2 fold change is 0.136.

On to RCOR1 (UniProt Q9UKL0), for which the log2 fold change was -0.032.

Take RPS18 (UniProt P62269): the log2 fold change was -0.01.

Take RPA3 (UniProt P35244): the log2 fold change is -0.044.

For RPS6KA3 (UniProt P51812), the log2 fold change is 0.042.

Take RHOXF2 (UniProt Q9BQY4): the log2 fold change was -0.024.

For the target SCAMP2 (UniProt O15127), the log2 fold change is 0.013.

On to RAD50, A0A494C0Y7, for which the log2 fold change is -0.244.

Turning to RNF167 (UniProt Q9H6Y7), the log2 fold change was -0.096.

For SLC19A1 (UniProt P41440), the log2 fold change is -0.018.

Take SH2D1B (UniProt O14796): the log2 fold change is -0.146.

With RHOA (UniProt P61586), the log2 fold change was 0.145.

For RNPEP (UniProt Q9H4A4), the log2 fold change was -0.013.

Take RDH10 (UniProt Q8IZV5): the log2 fold change was -0.043.

On to RAF1 isoform 2 (UniProt P04049), for which the log2 fold change was -0.113.

For RBBP6 (UniProt Q7Z6E9), the log2 fold change is -0.023.

Consider ROCK1 (UniProt Q13464), for which the log2 fold change is -0.019.

For the target RUFY1 (UniProt Q96T51), the log2 fold change was 0.029.

Consider SCAMP2 (UniProt H3BUB6), for which the log2 fold change is -0.232.

Turning to RAD51 (UniProt Q06609), the log2 fold change was 0.032.

In the case of SERINC1 (UniProt Q9NRX5), the log2 fold change was -0.874 (active).

As to SCO2 (UniProt O43819), the log2 fold change was 0.059.

Turning to SELENOH (UniProt Q8IZQ5), the log2 fold change was 0.075.

Regarding RPS25 (UniProt P62851), the log2 fold change is 0.06.

As to RTF2 (UniProt Q9BY42), the log2 fold change was -0.019.

For the target RAB5IF isoform 5 (UniProt Q9BUV8), the log2 fold change is 0.244.

SIK3 (UniProt H0Y4E8): the log2 fold change was -0.026.

As for RUFY3 isoform 3 (UniProt Q7L099), the log2 fold change was -0.093.

RCOR3 isoform 3 (UniProt Q9P2K3): the log2 fold change was -0.022.
